# Source: PubChem BioAssay (several laboratories)
# GluA2 TARP mod – GluA2-stargazin AMPA receptor complex modulation; HEK293 GluA2+stargazin, membrane potential dye (FDSS), glutamate EC50; hits were called plate by plate, in both directions; 3.5% of 40,000 active; O88602+P19491; calls only at 30 µM;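 active means any of four per-well response measures lying three or more SD from its plate-wide compound average, in either direction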
# GIRK2 activator – Activates human GIRK2-containing potassium channels; P48051; HEK293 GIRK2/NPY4 cells, thallium flux fluorescence; activation (% efficacy), % for hits at 75 µM; 34,000 tested, under 10 active;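 active means primary screen hit, no activity in plain HEK293 cells, and in GIRK2-only cells above 5% efficacy rising with concentration; inactive means the rest, including fluorescent compounds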;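 further: efficacy is normalized control-subtracted fluorescence 15 s after thallium addition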
# Numbers without * were called inactive; i = inactive; nt = no result given; + = active, no number. The sample as a whole holds a higher share of hits than the screen did.
SMILES,GluA2 TARP mod,GIRK2 activator
COCC(C)(O)CNC(=O)c1cccn(C)c1=O (stereo not drawn),+,i
CCCCn1c(C2CC(=O)N(c3ccc(C)c(Cl)c3)C2)nc2ccccc21 (stereo not drawn),+,nt
CC(C)CCNC(=O)CCc1csc(NC(=O)c2ccc[nH]c2=O)n1,i,nt
CCOCCn1c(=O)c2c(nc3n2CCCN3c2ccc(C)c(C)c2)n(C)c1=O,i,nt
CC(C)N(C)S(=O)(=O)c1ccc(C(=O)Nc2nc(-c3ccncc3)cs2)cc1,+,i
CCNC(=O)CSc1nc(-c2ccccc2)c(NC(=O)C(C)(C)Oc2ccc(Cl)cc2)s1,+,i
COc1ccc(SCCC(=O)Nc2nc(-c3ccc4c(c3)OCO4)cs2)cc1,i,nt
O=C1CCc2cc(S(=O)(=O)NC3CCCCCC3)cc3c2N1CCC3,i,i
CCc1ccc(S(=O)(=O)Nc2ccc3c(c2)N(C(=O)C2CCCC2)CC3)s1,i,i
COc1ccc(-n2nnnc2SC(C)C(=O)Nc2ccc(C)c(C)c2)cc1 (stereo not drawn),i,nt
O=C(CCCCCn1c(=S)[nH]c2ccccc2c1=O)NCc1ccc(F)cc1,i,i
COc1ccc(S(=O)(=O)NCCNc2cc(N3CCCC3)nc(C)n2)c(C)c1C,nt,i
CCOc1ccc2ccccc2c1C(=O)NCCc1ccsc1,+,i
CSc1ncccc1C(=O)N1CCC(CNC(=O)c2cc(C)on2)CC1,i,i
O=C(NCC1CCN(c2ncccn2)CC1)Nc1cccc(C(F)(F)F)c1,+,i
Cc1ccc(N2C(=O)N(Cc3ccc(C#N)cc3)c3ccccc3S2(=O)=O)cc1,i,nt
CCS(=O)(=O)N1CCN(c2ccc(Nc3cccc(C)n3)nn2)CC1,+,i
Cc1onc(-c2ccccc2Cl)c1C(=O)Nc1ccc2c(c1)N(C(=O)c1ccco1)CC2,i,i
O=C(NCC1CCN(C(=O)/C=C/c2ccco2)CC1)c1nc2ccccc2s1,i,i
CCN1CC(c2nc3ccccc3n2CC(=O)N2CCCCC2)CC1=O (stereo not drawn),nt,i
CCSc1nnc(NC(=O)c2cc(=O)c(OCc3ccccc3)co2)s1,i,i
O=C(Nc1nc2c(s1)CSc1ccccc1-2)c1cc2ccccc2o1,+,nt
COC(=O)c1ccc2c(=O)n(CCN3CCCCC3)c(=S)[nH]c2c1,i,i
CC(=O)c1cccc(NC(=O)c2ccc(=O)n(Cc3cccc([N+](=O)[O-])c3)c2)c1,+,i
COc1ccc(S(=O)(=O)NCC#CCN(C(C)C)C(C)C)cc1OC,i,nt
SMILES,GluA2 TARP mod,GIRK2 activator
CCCNc1cc(C)nc2c(-c3ccc(OC)c(OC)c3)c(C)nn12,i,i
CCOC(=O)Nc1nc(CC(=O)N2CCN(c3ccc(C(C)=O)cc3)CC2)cs1,nt,i
Cc1c(Cl)cccc1S(=O)(=O)NCC(O)(c1ccccc1)C(F)(F)F (stereo not drawn),+,i
COc1ccccc1C1(C(=O)N2CCC(c3cccs3)CC2)CCOCC1,+,i
CCOCCCNC(=O)c1c(N)n(-c2cc(OC)cc(OC)c2)c2nc3ccccc3nc12,i,i
COc1cc(S(=O)(=O)NCCNc2cc(-n3cccn3)ncn2)c(C)cc1C,i,i
CS(=O)(=O)c1ccc2nc(NC(=O)c3ccc(=O)n(Cc4c(F)cccc4Cl)c3)sc2c1,i,i
COc1ccccc1NC(=O)CN1CCC(c2nnc(-c3ccco3)o2)CC1,i,i
COC(=O)c1ccccc1NC(=O)CCCn1nc(-c2ccc(F)cc2)ccc1=O,i,i
COc1cccc(-c2cc(CC(=O)N3CCc4ccccc4C3)no2)c1,+,i
CC(C)(C)N1CC(c2nc3ccccc3n2CCOc2ccccc2)CC1=O (stereo not drawn),i,nt
